# According to PubChem BioAssay:
# Activity calls are given as the source filed them. Unless noted, no rule for the calls is given here.
# Experiments:
# [1] = compounds binding Alexa647 anti-His antibody – biochemical, small-molecule microarray, 635 nm fluorescence, artefact control for SMM control protein annotation, primary screen (AID 1128); conditions: higher = more signal;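 also: score merges feature fluorescence with signal-to-noise for each printed compound spot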
# [2] = system: Human papillomavirus type 1a E7 protein (residues 1-88); experiment: HPV1a E7 small-molecule binders, primary screen, biochemical, small-molecule microarray, residues 1-88, 635 nm (AID 1129); conditions: small-molecule microarray binding, fluorescence 635 nm; higher = more signal
# [3] = target: Focal adhesion kinase 1 (Homo sapiens) (UniProt Q05397); experiment: PTK2 protein binding on printed compound slides – biochemical, small-molecule microarray, 635/667 nm fluorescence, BSA, DTT, primary screen (AID 1130); conditions: 635 nm fluorescence, higher = more signal;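 also: composite of spot emission at 667 nm and signal to noise over triplicate slides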
# Focal adhesion kinase 1 (Homo sapiens), sequence (Q05397 whole entry, looked up): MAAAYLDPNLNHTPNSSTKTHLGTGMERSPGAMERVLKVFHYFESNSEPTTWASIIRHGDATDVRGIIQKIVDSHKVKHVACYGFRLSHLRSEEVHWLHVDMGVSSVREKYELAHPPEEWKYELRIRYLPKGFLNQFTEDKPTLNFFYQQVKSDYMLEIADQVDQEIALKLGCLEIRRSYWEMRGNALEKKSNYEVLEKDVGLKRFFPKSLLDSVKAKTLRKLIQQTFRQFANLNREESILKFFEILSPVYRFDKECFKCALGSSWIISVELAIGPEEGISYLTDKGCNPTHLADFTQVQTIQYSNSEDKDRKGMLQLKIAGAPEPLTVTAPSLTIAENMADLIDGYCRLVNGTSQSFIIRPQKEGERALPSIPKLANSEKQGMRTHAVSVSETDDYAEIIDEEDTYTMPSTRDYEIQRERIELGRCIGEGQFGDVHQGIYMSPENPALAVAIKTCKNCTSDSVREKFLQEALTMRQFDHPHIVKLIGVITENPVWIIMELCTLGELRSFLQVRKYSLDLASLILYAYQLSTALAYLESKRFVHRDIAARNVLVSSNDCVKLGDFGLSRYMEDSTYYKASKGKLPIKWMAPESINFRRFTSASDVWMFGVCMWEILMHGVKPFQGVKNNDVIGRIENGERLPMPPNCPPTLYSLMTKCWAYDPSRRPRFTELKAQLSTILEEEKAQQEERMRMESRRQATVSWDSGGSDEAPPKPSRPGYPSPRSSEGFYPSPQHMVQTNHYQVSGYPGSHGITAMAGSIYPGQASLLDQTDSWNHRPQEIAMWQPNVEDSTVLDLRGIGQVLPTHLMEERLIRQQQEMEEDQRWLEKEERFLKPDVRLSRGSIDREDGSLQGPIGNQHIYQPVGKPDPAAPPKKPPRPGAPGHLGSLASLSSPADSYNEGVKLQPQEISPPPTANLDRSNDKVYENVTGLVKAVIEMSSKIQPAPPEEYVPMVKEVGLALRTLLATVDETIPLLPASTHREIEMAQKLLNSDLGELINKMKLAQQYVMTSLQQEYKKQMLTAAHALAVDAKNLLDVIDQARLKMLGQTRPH
# [4] = system: Fibrinogen (Alexa647-labelled); experiment: Alexa647-fibrinogen binding to printed small molecules – biochemical, small-molecule microarray, 635/667 nm fluorescence, artefact control for SMM control-protein annotation, profiling panel (AID 1131); conditions: fibrinogen-A647 binding fluorescence, higher = more signal;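 also: z-score merges 667 nm fluorescence with per-spot signal-to-noise over triplicate slides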
# [5] = target: Follistatin (Homo sapiens) (UniProt P19883); experiment: FST protein binding to printed compounds – biochemical, small-molecule microarray, 635/667 nm fluorescence, primary screen (AID 1132); conditions: 635 nm fluorescence, higher = more signal
# Follistatin (Homo sapiens), sequence (P19883 whole entry, looked up): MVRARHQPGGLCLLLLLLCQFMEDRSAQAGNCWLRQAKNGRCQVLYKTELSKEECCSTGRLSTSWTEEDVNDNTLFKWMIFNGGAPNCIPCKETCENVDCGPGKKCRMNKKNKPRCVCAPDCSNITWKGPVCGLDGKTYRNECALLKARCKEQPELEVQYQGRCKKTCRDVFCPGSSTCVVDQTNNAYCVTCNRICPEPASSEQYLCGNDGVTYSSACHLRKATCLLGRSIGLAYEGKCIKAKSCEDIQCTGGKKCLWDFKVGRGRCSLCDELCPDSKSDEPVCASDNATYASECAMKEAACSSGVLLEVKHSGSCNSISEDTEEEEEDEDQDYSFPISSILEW
# [6] = target: Fibroblast growth factor 2 (Homo sapiens) (UniProt P09038); experiment: basic fibroblast growth factor binding to printed compounds – biochemical, small-molecule microarray, 635/667 nm fluorescence, primary screen (AID 1133); conditions: FGF2, fluorescence 635/667, higher = more signal
# Fibroblast growth factor 2 (Homo sapiens), sequence (P09038 whole entry, looked up): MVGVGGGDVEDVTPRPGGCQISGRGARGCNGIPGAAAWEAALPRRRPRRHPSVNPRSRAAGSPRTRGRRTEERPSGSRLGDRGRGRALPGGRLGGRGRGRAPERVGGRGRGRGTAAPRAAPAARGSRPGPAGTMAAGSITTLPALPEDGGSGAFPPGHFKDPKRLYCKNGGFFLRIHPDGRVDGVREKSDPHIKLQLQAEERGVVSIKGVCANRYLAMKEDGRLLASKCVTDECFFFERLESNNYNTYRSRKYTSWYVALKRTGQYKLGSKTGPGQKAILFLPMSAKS
# [7] = JC-1 mitochondrial potential readout, lung cancer cells – cell-based, A549, JC-1 fluorescence, basal, 24 h, 100 nL, profiling panel (AID 1138); conditions: higher = more signal;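 also: A549 lung adenocarcinoma cells under basal conditions with no added stimulus; test concentration not given here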
# Lefty1 = Lefty1 protein binding to printed compounds – biochemical, small-molecule microarray, 635/667 nm fluorescence, primary screen (AID 1139); conditions: fluorescence 635/667, higher = more signal
# [8] = system: wheat germ agglutinin (Triticum aestivum), Alexa647-labelled; experiment: Alexa647-WGA lectin binding to printed small molecules – biochemical, small-molecule microarray, 635/667 nm fluorescence, artefact control for SMM control-protein annotation, profiling panel (AID 1140); conditions: WGA-A647 binding, 635 nm fluorescence, higher = more signal;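 also: score merges 667 nm feature emission with signal to noise over triplicate slides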
# [9] = target: Luciferin 4-monooxygenase (Photinus pyralis) (UniProt P08659); experiment: inhibition of purified Photinus pyralis luciferase – biochemical, luminescence, purified enzyme, 2006 set, primary screen (AID 1141); conditions: purified firefly luciferase, SteadyGlo luminescence, 30 min; higher = more signal, called active from +8 up or from −8 down;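 also: cell-free assay with purified firefly luciferase at 100 ng per well in PBS; test concentration not given here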
# Luciferin 4-monooxygenase (Photinus pyralis), sequence (P08659 whole entry, looked up): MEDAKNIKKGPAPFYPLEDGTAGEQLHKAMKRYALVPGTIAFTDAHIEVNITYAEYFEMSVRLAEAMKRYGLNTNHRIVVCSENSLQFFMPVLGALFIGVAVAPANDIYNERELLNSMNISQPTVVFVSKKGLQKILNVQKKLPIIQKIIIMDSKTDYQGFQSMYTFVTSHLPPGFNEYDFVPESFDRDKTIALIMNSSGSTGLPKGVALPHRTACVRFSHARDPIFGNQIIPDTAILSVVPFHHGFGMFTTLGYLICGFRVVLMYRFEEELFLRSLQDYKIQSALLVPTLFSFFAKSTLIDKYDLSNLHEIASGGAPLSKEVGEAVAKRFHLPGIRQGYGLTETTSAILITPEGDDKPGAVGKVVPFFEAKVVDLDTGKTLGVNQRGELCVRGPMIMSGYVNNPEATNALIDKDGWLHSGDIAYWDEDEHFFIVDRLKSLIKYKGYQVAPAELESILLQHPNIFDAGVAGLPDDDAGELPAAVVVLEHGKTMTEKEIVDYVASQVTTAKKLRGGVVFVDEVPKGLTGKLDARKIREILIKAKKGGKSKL
# [10] = system: Wnt5a (protein binding on small-molecule microarray); experiment: small molecules binding Wnt5a protein – biophysical, small-molecule microarray, 635/667 nm fluorescence, primary screen (AID 1142); conditions: 635 nm fluorescence, higher = more signal;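 also: fluorescence read at 667 nm with signal to noise per printed feature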
# [11] = ATP-based viability of Huh7 replicon cells – cell-based, CellTiter-Glo luminescence, basal, 48 h, cytotoxicity control for HCV replication inhibitor project, primary screen (AID 1143); conditions: higher = more signal, called active from +8 up or from −8 down;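 also: Huh7 hepatoma cells carrying a hepatitis C replication reporter with no stimulus; test concentration not given here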
# [12] = Pseudomonas biofilm growth suppression – PAO1 strain, BacTiter-Glo luminescence, LB-PBS, primary screen (AID 1144); conditions: P. aeruginosa PAO1 biofilm, 12 h, higher = more signal
# [13] = basal CRE-LacZ reporter activity in PC12 – cell-based, unstimulated, primary screen (AID 1145); conditions: no forskolin, luminescence, 4.5 h, higher = more signal, called active from +8 up or from −8 down
# [14] = forskolin-driven CRE-LacZ activity in PC12 – cell-based, CRE-LacZ reporter, forskolin-stimulated, primary screen (AID 1146); conditions: luminescence, 4.5 h, higher = more signal, called active from +8 up or from −8 down;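 also: PC12 cells with 6xCRE LacZ reporter stimulated by forskolin 10 µM; beta-galactosidase reporter signal reflecting CREB driven transcription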
# [15] = target: Streptavidin (Streptomyces avidinii) (UniProt P22629); experiment: compounds binding control protein streptavidin – biophysical, small-molecule microarray, 635/667 nm fluorescence, artefact control for SMM compound annotation, primary screen (AID 1147); conditions: higher = more signal;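 also: signal reflects streptavidin binding to arrayed compounds as a control protein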
# Streptavidin (Streptomyces avidinii), sequence (P22629 whole entry, looked up): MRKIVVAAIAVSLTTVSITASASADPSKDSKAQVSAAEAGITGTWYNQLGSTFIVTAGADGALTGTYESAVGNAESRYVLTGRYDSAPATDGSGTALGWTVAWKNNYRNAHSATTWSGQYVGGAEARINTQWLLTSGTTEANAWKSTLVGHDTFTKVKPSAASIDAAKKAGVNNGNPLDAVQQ
# [16] = probe aInhba binding on compound microarray – biochemical, small-molecule microarray, 635/667 nm fluorescence, primary screen (AID 1148); conditions: higher = more signal;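 also: score merges 667nm spot fluorescence with signal-to-noise for antibody binding to printed compounds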
# Torsin-1A (Homo sapiens) [17] = target: Torsin-1A (Homo sapiens) (UniProt O14656); experiment: TOR1A wild-type binding on microarray – cell lysate, small-molecule microarray, lysate, 635/667 nm, primary screen (AID 1149); conditions: COS7 hTOR1A-WT lysate, 635 nm fluorescence, higher = more signal
# Torsin-1A (Homo sapiens), sequence (O14656 whole entry, looked up): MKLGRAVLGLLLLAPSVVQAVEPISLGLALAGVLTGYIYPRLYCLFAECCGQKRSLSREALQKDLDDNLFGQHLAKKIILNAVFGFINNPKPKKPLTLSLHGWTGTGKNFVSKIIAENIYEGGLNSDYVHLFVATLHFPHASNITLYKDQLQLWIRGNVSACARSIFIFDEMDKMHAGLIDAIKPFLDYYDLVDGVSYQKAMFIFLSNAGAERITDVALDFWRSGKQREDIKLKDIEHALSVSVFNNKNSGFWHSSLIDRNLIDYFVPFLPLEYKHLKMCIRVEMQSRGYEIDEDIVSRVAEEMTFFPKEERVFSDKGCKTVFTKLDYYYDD
# Torsin-1A (Homo sapiens) [18] = target: Torsin-1A (Homo sapiens) (UniProt O14656); experiment: torsin A mutant lysate binding on microarrays – cell lysate, small-molecule microarray, COS7 lysate, 635/667 nm fluorescence, primary screen (AID 1150); conditions: COS7 hTOR1A mutant lysate, 635 nm fluorescence, higher = more signal;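 also: score pools 667 nm emission and signal to noise measuring lysate protein binding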
# [19] = system: Sonic hedgehog protein (Shh); experiment: Sonic hedgehog microarray binding compounds – biochemical, small-molecule microarray, 635/667 nm fluorescence, primary screen (AID 1151); conditions: 635 nm fluorescence, higher = more signal;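 also: Shh protein binding to compounds spotted on small-molecule microarray slides; score combines spot fluorescence intensity with signal-to-noise across triplicate slides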
Compound,composite z-score [1],composite z-score [2],composite z-score [3],composite z-score [4],composite z-score [5],composite z-score [6],z-score [7],composite z-score (Lefty1),composite z-score [8],z-score [9],composite z-score [10],z-score [11],z-score [12],z-score [13],z-score [14],composite z-score [15],composite z-score [16],composite z-score (Torsin-1A (Homo sapiens) [17]),composite z-score (Torsin-1A (Homo sapiens) [18]),composite z-score [19]
C=C(COC)/C(=C/C[C@H](OC(=O)c1ccncc1)c1ccc(CO)o1)c1cc(C(=O)OC)ccc1OC,1.38,1.12,-0.113,-0.0921,1.22,1.32,-0.713,1.14,0.113,-0.448 (inactive),0.868,-0.0528 (inactive),-1.27 (inactive),0.0422 (inactive),0.877 (inactive),-0.24,-0.003,0.787,0.366,1.62
CCOC(=O)C[C@H]1[C@H](OC(=O)c2ccc(C(=O)c3ccccc3)cc2)[C@@H](NC(=O)c2ccc(-c3ccccc3)cc2)c2cc(OCCCO)ccc2N1C(=O)c1ccc2ccccc2n1,0.128,1.01,0.0723,0.873,0.864,0.688,0.421,1.07,0.185,0.881 (inactive),0.599,-0.0434 (inactive),-1.22 (inactive),-0.738 (inactive),-0.286 (inactive),1.44,-0.102,0.274,0.408,1.11
COC(=O)[C@H](C)NC(=O)CCC1CC(OC(=O)NCCc2ccc(F)cc2)CC2(CCCC(COC(=O)NCC(c3ccccc3)c3ccccc3)O2)O1 (stereo not given in full),0.862,1.18,0.548,0.834,0.342,0.0725,0.549,0.483,0.958,0.467 (inactive),-0.073,-0.169 (inactive),-0.0102 (inactive),1.27 (inactive),-0.187 (inactive),0.688,-0.0044,-0.311,0.387,0.282
CN(C)c1ccc(C(O)C2C=CC3C(=O)N(c4ccccc4)C(=O)C3N2Nc2ccccc2F)cc1 (stereo not given),1.68,1.24,0.0651,0.793,0.404,-0.872,-1.06,0.0136,0.792,-0.484 (inactive),0.0698,-1.3 (inactive),0.136 (inactive),2.56 (inactive),1.03 (inactive),0.557,-0.125,0.221,0.15,-0.378
CC(CCN1CCCCc2nc(C)c(C)cc21)=NOC(C)CN1CCCc2nc(C)c(C)cc21 (stereo not given),-0.756,1.12,0.671,0.651,1.36,0.97,-0.12,1.45,0.766,-0.0885 (inactive),0.871,-0.191 (inactive),-0.812 (inactive),-0.24 (inactive),0.0936 (inactive),1.42,0.637,1.19,0.863,1.73
